# Compounds without any hit were thinned out: in the full panel of roughly 79,000, 15% have a hit. Unmarked numbers belong to inactive results. The source made the active and inactive calls. No stated cut-off is given here; in the data, active means growth inhibition above about 70%; inactive means the rest.
# Key:
# [1] = NCI Yeast Anticancer Drug Screen. Data for the rad52 strain (AID 147);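 further: 0% = growth of vehicle-treated control cultures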; details: S. cerevisiae rad52 mutant growth inhibition, hits give high values
# How it was run: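 Vehicle-treated cultures served as the reference for growth inhibition of compound-exposed yeast bearing a DNA repair mutation.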
# [2] = NCI Yeast Anticancer Drug Screen. Data for the wt1 strain (AID 149);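 further: 0% = growth of vehicle-treated wt1 cultures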; details: S. cerevisiae wt1 strain (SPY 50644) growth inhibition, hits give high values
# How it was run: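 Each compound is tested on wt1 yeast and the loss of growth versus vehicle gives the inhibition value.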
# [3] = NCI Yeast Anticancer Drug Screen. Data for the rad50EPP+ strain (AID 151);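 further: 0% = growth of vehicle-treated control cultures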; details: S. cerevisiae rad50 mutant strain, hits give high values
# How it was run: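 In this screen, rad50EPP+ yeast were exposed to compounds. Growth inhibition was scored against vehicle-treated controls.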
# [4] = NCI Yeast Anticancer Drug Screen. Data for the mgt1 strain (AID 153); details: S. cerevisiae mgt1 mutant growth inhibition, hits give high values
# How it was run: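 mgt1 strain exposed; growth vs vehicle control recorded as inhibition.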
# [5] = NCI Yeast Anticancer Drug Screen. Data for the rad50 strain (AID 155);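 further: 0% = growth of vehicle-only cultures of the same strain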; details: S. cerevisiae rad50 strain growth inhibition, hits give high values
# How it was run: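 Vehicle-treated cultures provide the reference for the growth inhibition reported for compound-exposed, repair-deficient yeast.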
# [6] = NCI Yeast Anticancer Drug Screen. Data for the mec2-1 strain (AID 157); details: S. cerevisiae mec2-1 strain, hits give high values
# How it was run: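 Vehicle-treated cultures served as reference for growth inhibition of compound-exposed mec2-1 yeast.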
# [7] = NCI Yeast Anticancer Drug Screen. Data for the rad14 strain (AID 159);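 further: 0% = growth of vehicle-treated control cultures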; details: S. cerevisiae rad14 strain growth inhibition, hits give high values
# How it was run: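 Inhibition of growth is reported for a repair-deficient yeast mutant following compound treatment, calculated relative to cultures that received vehicle.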
# [8] = NCI Yeast Anticancer Drug Screen. Data for the sgs1 mgt1 strain (AID 161);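 further: 0% = growth of cultures given vehicle only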; details: S. cerevisiae sgs1 mgt1 strain, hits give high values
# How it was run: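 Mutant yeast exposed to compound; growth scored against vehicle-only wells.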
# [9] = NCI Yeast Anticancer Drug Screen. Data for the CLN2oe strain (AID 163);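 further: 0% = growth of vehicle-only control cultures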; details: S. cerevisiae CLN2oe strain, hits give high values
# How it was run: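 Inhibition relative to vehicle-treated yeast is reported. Cells: strain with genetic alteration in cell-cycle control, grown with compound.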
# [10] = NCI Yeast Anticancer Drug Screen. Data for the bub3 strain (AID 167); details: S. cerevisiae bub3 mutant strain, hits give high values
# How it was run: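 Mutant yeast screening strain plus compound; vehicle-treated cultures serve as the 0% inhibition reference.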
# [11] = NCI Yeast Anticancer Drug Screen. Data for the mlh1 strain (AID 171);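 further: 0% = growth of vehicle-treated control cultures of the same strain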; details: S. cerevisiae mlh1 strain growth inhibition, hits give high values
# How it was run: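 Vehicle-normalised growth inhibition of a repair- or checkpoint-altered yeast strain following compound treatment.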
# [12] = NCI Yeast Anticancer Drug Screen. Data for the sgs1 strain (AID 173);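 further: 0% = growth of vehicle-only control cultures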; details: S. cerevisiae sgs1 mutant, hits give high values
# How it was run: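 Screen format: yeast with repair or checkpoint alterations, compound exposure, growth read relative to vehicle.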
# [13] = NCI Yeast Anticancer Drug Screen. Data for the mlh1 rad18 strain (AID 175); details: S. cerevisiae mlh1 rad18 strain growth inhibition, hits give high values
# How it was run: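 Vehicle-treated cultures served as the reference for growth inhibition in a yeast strain carrying DNA damage repair alterations exposed to each compound.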
# [14] = NCI Yeast Anticancer Drug Screen. Data for the rad18 strain (AID 177); details: S. cerevisiae rad18 mutant growth inhibition, hits give high values
# How it was run: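 Test articles were incubated with altered yeast defective in DNA damage repair. Results are given as inhibition of growth versus vehicle.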
# [15] = NCI Yeast Anticancer Drug Screen. Data for the cln2 rad14 strain (AID 165);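 further: 0% = growth equal to vehicle treated cultures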; details: S. cerevisiae cln2 rad14 strain, hits give high values
# How it was run: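 Each compound was tested on cln2 rad14 yeast. Inhibition of growth was calculated against vehicle-exposed controls.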
# [16] = NCI Yeast Anticancer Drug Screen. Data for the wt2 strain (AID 169); details: S. cerevisiae wt2 strain growth inhibition, hits give high values
# How it was run: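 Inhibition of yeast growth was determined after compound treatment, normalised to controls receiving only vehicle.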
# [17] = at 5.0 µM (retest, dose inferred, filed as 0.5)
# [18] = at 50.0 µM (retest, dose inferred, filed as 5.0)
smiles,measurement,setting,value
c1ccc2nc3c(nc2c1)sc1ccccc13,growth inhibition,[1]; at 1.2 µM,13%
same,growth inhibition,[1]; at 3.7 µM,74% (active)
same,growth inhibition,[1]; at 11.0 µM,95% (active)
same,growth inhibition,[1]; at 33.0 µM,94% (active)
same,growth inhibition,[1]; at 100.0 µM,86% (active)
same,growth inhibition,[2]; at 1.2 µM,1%
same,growth inhibition,[2]; at 3.7 µM,4%
same,growth inhibition,[2]; at 11.0 µM,17%
same,growth inhibition,[2]; at 33.0 µM,27%
same,growth inhibition,[2]; at 100.0 µM,23%
same,growth inhibition,[3]; at 1.2 µM,41%
same,growth inhibition,[3]; at 3.7 µM,92% (active)
same,growth inhibition,[3]; at 11.0 µM,95% (active)
same,growth inhibition,[3]; at 33.0 µM,94% (active)
same,growth inhibition,[3]; at 100.0 µM,84% (active)
same,growth inhibition,[4]; at 1.2 µM,2%
same,growth inhibition,[4]; at 3.7 µM,2%
same,growth inhibition,[4]; at 11.0 µM,10%
same,growth inhibition,[4]; at 33.0 µM,20%
same,growth inhibition,[4]; at 100.0 µM,18%
same,growth inhibition,[5]; at 1.2 µM,13%
same,growth inhibition,[5]; at 3.7 µM,75% (active)
same,growth inhibition,[5]; [17],54%
same,growth inhibition,[5]; at 11.0 µM,92% (active)
same,growth inhibition,[5]; at 33.0 µM,91% (active)
same,growth inhibition,[5]; [18],78% (active)
same,growth inhibition,[5]; at 50.0 µM,92.8% (active)
same,growth inhibition,[5]; at 100.0 µM,82% (active)
same,growth inhibition,[6]; at 1.2 µM,4%
same,growth inhibition,[6]; at 3.7 µM,5%
same,growth inhibition,[6]; [17],-32%
same,growth inhibition,[6]; at 11.0 µM,41%
same,growth inhibition,[6]; at 33.0 µM,42%
same,growth inhibition,[6]; [18],8%
same,growth inhibition,[6]; at 50.0 µM,31.9%
same,growth inhibition,[6]; at 100.0 µM,36%
same,growth inhibition,[7]; at 1.2 µM,4%
same,growth inhibition,[7]; at 3.7 µM,21%
same,growth inhibition,[7]; at 11.0 µM,35%
same,growth inhibition,[7]; at 33.0 µM,39%
same,growth inhibition,[7]; at 100.0 µM,35%
same,growth inhibition,[8]; [17],-52%
same,growth inhibition,[8]; [18],-5%
same,growth inhibition,[8]; at 50.0 µM,11.2%
same,growth inhibition,[9]; at 1.2 µM,-2%
same,growth inhibition,[9]; at 3.7 µM,6%
same,growth inhibition,[9]; at 11.0 µM,28%
same,growth inhibition,[9]; at 33.0 µM,37%
same,growth inhibition,[9]; at 100.0 µM,34%
same,growth inhibition,[10]; at 1.2 µM,0%
same,growth inhibition,[10]; at 3.7 µM,11%
same,growth inhibition,[10]; [17],-40%
same,growth inhibition,[10]; at 11.0 µM,41%
same,growth inhibition,[10]; at 33.0 µM,47%
same,growth inhibition,[10]; [18],12%
same,growth inhibition,[10]; at 50.0 µM,32.8%
same,growth inhibition,[10]; at 100.0 µM,41%
same,growth inhibition,[11]; at 1.2 µM,4%
same,growth inhibition,[11]; at 3.7 µM,3%
same,growth inhibition,[11]; at 11.0 µM,19%
same,growth inhibition,[11]; at 33.0 µM,28%
same,growth inhibition,[11]; at 100.0 µM,23%
same,growth inhibition,[12]; at 1.2 µM,-2%
same,growth inhibition,[12]; at 3.7 µM,20%
same,growth inhibition,[12]; at 11.0 µM,43%
same,growth inhibition,[12]; at 33.0 µM,51%
same,growth inhibition,[12]; at 100.0 µM,37%
same,growth inhibition,[13]; [17],-71%
same,growth inhibition,[13]; [18],14%
same,growth inhibition,[13]; at 50.0 µM,61.9%
same,growth inhibition,[14]; at 1.2 µM,4%
same,growth inhibition,[14]; at 3.7 µM,21%
same,growth inhibition,[14]; at 11.0 µM,45%
same,growth inhibition,[14]; at 33.0 µM,52%
same,growth inhibition,[14]; at 100.0 µM,47%
CCN(CC)C(=S)N/N=C(\C)c1ccccc1O,growth inhibition,[1]; at 1.2 µM,-36%
same,growth inhibition,[1]; at 3.7 µM,-42%
same,growth inhibition,[1]; at 11.0 µM,-1%
same,growth inhibition,[1]; at 33.0 µM,96% (active)
same,growth inhibition,[1]; at 100.0 µM,99% (active)
same,growth inhibition,[2]; at 1.2 µM,-7%
same,growth inhibition,[2]; at 3.7 µM,-3%
same,growth inhibition,[2]; at 11.0 µM,28%
same,growth inhibition,[2]; at 33.0 µM,98% (active)
same,growth inhibition,[2]; at 100.0 µM,98% (active)
same,growth inhibition,[3]; at 1.2 µM,9%
same,growth inhibition,[3]; at 3.7 µM,-7%
same,growth inhibition,[3]; at 11.0 µM,15%
same,growth inhibition,[3]; at 33.0 µM,45%
same,growth inhibition,[3]; at 100.0 µM,83% (active)
same,growth inhibition,[4]; at 1.2 µM,9%
same,growth inhibition,[4]; at 3.7 µM,16%
same,growth inhibition,[4]; at 11.0 µM,71% (active)
same,growth inhibition,[4]; at 33.0 µM,98% (active)
same,growth inhibition,[4]; at 100.0 µM,99% (active)
same,growth inhibition,[5]; at 1.2 µM,0%
same,growth inhibition,[5]; at 3.7 µM,-13%
same,growth inhibition,[5]; [17],-1%
same,growth inhibition,[5]; at 11.0 µM,22%
same,growth inhibition,[5]; at 33.0 µM,98% (active)
same,growth inhibition,[5]; [18],96% (active)
same,growth inhibition,[5]; at 50.0 µM,93.3% (active)
same,growth inhibition,[5]; at 100.0 µM,99% (active)
same,growth inhibition,[6]; at 1.2 µM,3%
same,growth inhibition,[6]; at 3.7 µM,-3%
same,growth inhibition,[6]; [17],35%
same,growth inhibition,[6]; at 11.0 µM,40%
same,growth inhibition,[6]; at 33.0 µM,97% (active)
same,growth inhibition,[6]; [18],98% (active)
same,growth inhibition,[6]; at 50.0 µM,94.5% (active)
same,growth inhibition,[6]; at 100.0 µM,99% (active)
same,growth inhibition,[7]; at 1.2 µM,3%
same,growth inhibition,[7]; at 3.7 µM,-22%
same,growth inhibition,[7]; at 11.0 µM,26%
same,growth inhibition,[7]; at 33.0 µM,96% (active)
same,growth inhibition,[7]; at 100.0 µM,98% (active)
same,growth inhibition,[8]; [17],-3%
same,growth inhibition,[8]; [18],95% (active)
same,growth inhibition,[8]; at 50.0 µM,94% (active)
same,growth inhibition,[15]; [17],54%
same,growth inhibition,[15]; [18],95% (active)
same,growth inhibition,[15]; at 50.0 µM,89.3% (active)
same,growth inhibition,[10]; at 1.2 µM,-21%
same,growth inhibition,[10]; at 3.7 µM,-7%
same,growth inhibition,[10]; [17],95% (active)
same,growth inhibition,[10]; at 11.0 µM,36%
same,growth inhibition,[10]; at 33.0 µM,97% (active)
same,growth inhibition,[10]; [18],98% (active)
same,growth inhibition,[10]; at 50.0 µM,93.3% (active)
same,growth inhibition,[10]; at 100.0 µM,99% (active)
same,growth inhibition,[16]; at 1.2 µM,-37%
same,growth inhibition,[16]; at 3.7 µM,-31%
same,growth inhibition,[16]; at 11.0 µM,6%
same,growth inhibition,[16]; at 33.0 µM,97% (active)
same,growth inhibition,[16]; at 100.0 µM,98% (active)
same,growth inhibition,[11]; at 1.2 µM,11%
same,growth inhibition,[11]; at 3.7 µM,25%
same,growth inhibition,[11]; at 11.0 µM,66%
same,growth inhibition,[11]; at 33.0 µM,98% (active)
same,growth inhibition,[11]; at 100.0 µM,99% (active)
same,growth inhibition,[12]; at 1.2 µM,-5%
same,growth inhibition,[12]; at 3.7 µM,5%
same,growth inhibition,[12]; at 11.0 µM,42%
same,growth inhibition,[12]; at 33.0 µM,97% (active)
same,growth inhibition,[12]; at 100.0 µM,98% (active)
same,growth inhibition,[13]; [17],-18%
same,growth inhibition,[13]; [18],97% (active)
same,growth inhibition,[13]; at 50.0 µM,92.2% (active)
same,growth inhibition,[14]; at 1.2 µM,18%
same,growth inhibition,[14]; at 3.7 µM,9%
same,growth inhibition,[14]; at 11.0 µM,29%
same,growth inhibition,[14]; at 33.0 µM,97% (active)
same,growth inhibition,[14]; at 100.0 µM,98% (active)

# — PubChem BioAssay (NCI)
